Experimental findings from PubChem BioAssay (NCATS) are described below.

Experiment [1] can be described thus: Identifying Small Molecule Inhibitors of Pancreatic Cancer Stem Cells (SN12C, Adherent) (AID 1259358).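 Note: cell survival measured after 48 h of compound exposure.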 Note: potency is the fitted concentration of half-maximal effect. The gist of the method:
(§1)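 Pre-formed 14-day tumor spheroids or adherent cells dosed and incubated 48 h, 37C, 5% CO2. Viability assessed by CellTiter-Glo.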

The nature of experiment [2]: Identifying Small Molecule Inhibitors of Pancreatic Cancer Stem Cells (Panc1, Adherent) (AID 1259362). Note: potency is the fitted concentration of half-maximal effect. The following applies: Potency: viability. The method, boiled down:
as §1

A short description of experiment [3]: P-glycoprotein substrates identified in KB-8-5-11 adenocarcinoma cell line, qHTS therapeutic library screen (AID 1346987). Note: nearly all actives have a fitted effect of over 65% in size. Note: potency is the fitted concentration of half-maximal effect. The method, boiled down: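 P-gp-mediated resistance screen: KB-8-5-11 cells treated 72 h with compounds in dose-response. CellTiter-Glo viability.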
(qHTS replaces the single test concentration by a dilution series.)

Experiment [4] is described as follows: Identifying Small Molecule Inhibitors of Pancreatic Cancer Stem Cells (A278, Adherent) (AID 1259361).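 Note: viability read after 48 h compound exposure; nearly all actives have a fitted effect of over 35% in size.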 The method, boiled down: as §1
The nature of experiment [5]: Identifying Small Molecule Inhibitors of Pancreatic Cancer Stem Cells (SN12C, Spheroid) (AID 1259360). Note: potency is the fitted concentration of half-maximal effect. The settings on record: Potency: SN12C spheroid viability. The method, boiled down:
as §1

The nature of experiment [6]: P-glycoprotein substrates identified in KB-3-1 adenocarcinoma cell line, qHTS therapeutic library screen (AID 1346986). Note: nearly all actives have a fitted effect of over 60% in size.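 Note: potency is the fitted concentration of half-maximal effect; potency is for cytotoxicity meaning loss of cell viability.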 The method, boiled down:
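Counter-screen: cherry-picked hits retested in the KB pair and in HEK-293 pcDNA/MDR-19 cells ± tariquidar. Primary screen used 72 h CellTiter-Glo viability in KB-3-1 and KB-8-5-11.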

Structures are written as SMILES. “And” between values parts separate entries of the source, which are not always exact repeats. Equal values may be shown once. Results filed as inconclusive are left out. The source made the active and inactive calls. Calls come from the whole dose curve; as a rule, active = well fitted curve in the direction sought with a large enough effect; inconclusive = small, poorly fitted or top-dose-only effect, or another doubt; inactive = no such curve, though single readings can be large; an effect the other way counts as inactive or inconclusive.

In the case of `CCOc1ccn(-c2ccc(F)cc2)c(=O)c1C(=O)Nc1ccc(Oc2ccnc(N)c2Cl)c(F)c1`, the figures for the Potency in experiment [1], in experiment [2] and in experiment [3] were 18.7 µM (active), 6.62 µM (active) and 14.8 µM (active), respectively.
On to `COc1ccc(-c2ccc3c(N4CCOC[C@H]4C)nc(N4CCOC[C@H]4C)nc3n2)cc1CO`, for which the Potency in experiment [1] was 0.0148 µM (active); in experiment [3] it was 0.0132 µM (active).
Regarding `Cn1cc(-c2ccc3nnc(C(F)(F)c4ccc5ncccc5c4)n3n2)cn1`, the Potency result in experiment [1] and in experiment [3] was “inactive” each time. In experiment [4], the IC50 (viability decrease) result is “inactive”.
Turning to `Cc1c(CN2CCN(C(=O)C(C)C)CC2)sc2c(N3CCOCC3)nc(-c3cnc(N)nc3)nc12`, the Potency is 0.0935 µM (active) in experiment [1], 0.166 µM (active) in experiment [5] and 0.0833 µM (active) in experiment [3].
The matching figures for `CN[C@@H](C)C(=O)N[C@H]1CCCC[C@H]2CC[C@@H](C(=O)N[C@@H](c3ccccc3)c3cn(CCCCc4ccc(CCCCn5cc([C@@H](NC(=O)[C@@H]6CC[C@@H]7CCCC[C@H](NC(=O)[C@H](C)NC)C(=O)N76)c6ccccc6)nn5)cc4)nn3)N2C1=O`: “inactive”, “inactive” and “inactive”.
`CCCCCCCc1ccc(CCc2cccc(O)c2C(=O)O)cc1`: the Potency entry in experiment [1] and in experiment [2] was “inactive” in each case.
For the molecule `Cc1cccc(-c2nn(C(=S)Nc3ccccc3)cc2-c2ccnc3ccccc23)n1`, the Potency entry in experiment [1], in experiment [2], in experiment [6] and in experiment [3] was “inactive” in each case.
For `Clc1ccc(Nc2nnc(Cc3ccncc3)c3ccccc23)cc1`, the Potency entry in experiment [1] and in experiment [3] was “inactive” throughout. Also, the IC50 (viability decrease) entry in experiment [4] was “inactive”.
Turning to `COc1ccc(COc2cc3oc(=O)c4cc(C(C)O)ccc4c3cc2OC)cc1` (stereo not given), the Potency entry in experiment [1] and in experiment [5] was “inactive” each time. The Potency in experiment [3] is 8.33 µM (active) and 3.66 µM (active).
Regarding `CCn1c(-c2nonc2N)nc2cnc(Oc3cccc(NC(=O)c4ccc(OCCN5CCOCC5)cc4)c3)cc21`, the Potency result in experiment [1] and in experiment [2] was “inactive” in each case. In addition, the Potency is 3.66 µM (active) in experiment [6] and 1.64 µM (active) in experiment [3].
